The text below walks through data of PubChem BioAssay (EPA / NIEHS).

Inconclusive results are not listed. Activity calls are given as the source filed them. The calls were made as follows: active = hit-call score of the fitted dose curve at least 0.9, where 1 is the maximum; inconclusive = response in the unintended direction; inactive = score below 0.9.

The nature of the test: ACEA_AR_antagonist_AUC_viability: ACEA Biosciences xCELLigence Real-Time Cell Analysis on Androgen Receptor Antagonism for Viability (AID 2283776).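 Also: hits lower the growth signal relative to DMSO meaning cytotoxicity.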 As to the method: ACEA_AR_antagonist is a cell-based, single-readout assay that uses 22Rv1, a human prostate cancer cell line, with measurements taken at 80 hours after chemical dosing in a 384-well plate, although TO5 and TO6 (mc0.srcf) used a 96-well plate. Differences in plate size can be ignored given data normalization.ACEA_AR_80hr is one of two assay component(s) measured or calculated from the […] assay. It is designed to make measurements of real-time cell-growth kinetics, a form of growth reporter, as detected with electrical impedance signals by Real-Time Cell Electrode Sensor (RT-CES) technology.Data from the assay component ACEA_AR_antagonist_AUC_viability was analyzed in the positive analysis fitting direction relative to DMSO as the negative control and baseline of activity. Using a type of growth reporter, loss-of-signal activity can be used to understand changes in the viability. Furthermore, this assay endpoint can be referred to as a secondary readout, because this assay has produced multiple assay endpoints where this one serves a viability function. To generalize the intended target to other relatable targets, this assay endpoint is annotated to the cell cycle intended target family, where the subfamily is cytotoxicity.
The xCELLigence system Multi-E-Plate stations were used to measure the time-dependent response to chemicals. Each compound was tested in an eight-point, 1:4 serial dilution series starting at a maximum final concentration of 100 uM. A maximum starting concentration of 0.5% DMSO was present in the 100 uM chemical samples and was diluted along with the test article dilution series. The screen was performed in biological duplicate using two separate, 96-well, E-Plates 96 for each dilution series (n = 2). Positive controls (MG132 and testosterone) and a negative control (assay media) were tested in quadruplicate on each testing plate. Then, 0.5% and 0.125% DMSO were tested in duplicates in each plate to serve as solvent controls for the 2 highest concentrations of testing compounds: 100 uM and 25 uM. Reference compounds were tested with 8 concentrations with 1:5 serial dilutions. All screening was carried out by ACEA Biosciences, Inc. (San Diego, CA). 22Rv1 cells purchased from ATCC were maintained in media supplemented with 10% fetal bovine serum (FBS). Before screening, 22Rv1 cells were preconditioned in assay medium. Cells were then detached and seeded in E-Plates 96 in assay medium. After overnight monitoring of growth once every hour, compounds were added to […] cells and remained in the medium until the end of the experiment. Cellular responses were then recorded once every 5 min for the first 5 h, and once every hour for an additional 100 h.
Take `O=C1NC(=O)c2ccccc21`: the molecule was called inactive.

As for `CC(=O)OCCOC(C)=O`, the call was inactive. `C[Si](O[Si](C)(C)C)O[Si](C)(C)C`: the outcome was inactive.

As to `CC(C)(C#N)c1cc(Cn2cncn2)cc(C(C)(C)C#N)c1`, the AC50 – broadly, the concentration giving half of the maximal activity seen – was 30 µM (active).

On to `C=C(C)C(=O)O`, for which the result was inactive.

With `CCCC/C=C\CCCCCCCCCC=O`, the molecule was classed as inactive. Regarding `Cc1ccc(C(C)C)cc1O`, the molecule was called inactive.

`CCCCCCCCCCCCCCCC(=O)OC[C@H](O)[C@H]1OC(=O)C(O)=C1O`: the result was inactive. On the same count and under the same terms, then `OC1OC[C@@H](O)[C@H](O)[C@H]1O` (stereo not given in full), with “inactive”; and `CC(C)CCCCCCCOC(=O)c1ccc(C(=O)OCCCCCCCC(C)C)c(C(=O)OCCCCCCCC(C)C)c1`, with “inactive”; and `C=O`, with “inactive”. As to `CC(C)=CCC[C@](C)(O)[C@@H]1CC=C(C)CC1`, the call was inactive.

Take `O=c1cc(-c2ccccc2)oc2cc(O)cc(O)c12`: the result was inactive. On to `COc1ccc(O)cc1`, for which the molecule was called inactive. Turning to `BrC1CCC(Br)C(Br)CCC(Br)C(Br)CCC1Br` (stereo not given), the outcome was inactive. As for `NC(=O)NC1NC(=O)NC1=O` (stereo not given), the molecule was classed as inactive. Consider `O=C(O)c1ccc(C(=O)O)cc1`, for which the result was inactive. On the same count and under the same terms, then `c1ccc2[nH]ccc2c1`, with “inactive”; and `CCCCC[Si](OCC)(OCC)OCC`, with “inactive”. On to `OCCN1CCNCC1`, for which the outcome was inactive.

For `NCCCN1CCOCC1`, the result was inactive. Same read-out and setting: then `COc1cc(C(C)(C)C)c(O)c(C(C)(C)C)c1`, with “inactive”; and `CN(C)CCCN`, with “inactive”. Regarding `O=C(O)CCCCCCCC(=O)O`, the molecule was called inactive. On to `CC1=CC(=O)NS(=O)(=O)O1`, for which the outcome was inactive.

As to `CCCCc1ccc(N)cc1`, the outcome was inactive. In the case of `O=C(Cl)c1cccc(C(=O)Cl)c1`, the AC50 is 8.27 µM (active).

Consider `O=Nc1ccc(Nc2ccccc2)cc1`, for which the molecule was classed as inactive. Same read-out and setting: as for `CC(C)=CCCC(C)CC=O` (stereo not given), the entry is “inactive”; as for `O=C(O)Cc1cccc2ccccc12`, “inactive”; as for `CCCCOCCOCCOCCOCCO`, “inactive”. Same read-out and setting: then `CSc1nc(NC2CC2)nc(NC(C)(C)C)n1`, with “inactive”; and `C=CC[N+](C)(C)CC=C`, with “inactive”. On to `CC1COc2ccccc2N1C(=O)C(Cl)Cl` (stereo not given), for which the AC50 was 4.63 µM (active). As for `Cc1ccc(O)c(C(C)(C)C)c1`, the result was inactive. On the same count and under the same terms, then `O=C1c2ccccc2C(=O)N1SC1CCCCC1`, with “inactive”; and `CC1(C)C(=O)N(Br)C(=O)N1Cl`, with “inactive”; and `CC(=O)OCCC(C)CC(C)(C)C` (stereo not given), with “inactive”. For the molecule `CCN(CC)c1ccc2c(-c3ccccc3C(=O)O)c3ccc(=[N+](CC)CC)cc-3oc2c1`, the outcome was inactive. In the case of `CC(C)c1cccc(O)c1`, the call was inactive.
